{"source": "PubChem BioAssay (NCATS)", "note": "Results filed as inconclusive are left out. A number with no mark means an inactive call. Active and inactive are the calls of the source. Calls come from the whole dose curve; as a rule, active = well fitted cell-killing curve with a large enough effect; inconclusive = small, poorly fitted or top-dose-only effect; inactive = no such curve, though single readings can be large or run the other way.", "data": [{"test": "qHTS of pediatric cancer cell lines to identify multiple opportunities for drug repurposing: Primary screen for LAN-5 cells (AID 1347100); note: potency is the fitted concentration of half-maximal effect", "settings": "LAN-5 neuroblastoma viability, CellTiter-Glo luminescence, 48 h; series mostly up to 46 µM; activity change, negative = cytotoxic: at the top concentration", "source_text": "Drug repurposing or repositioning has been offered as a strategy for drug development in oncology programs. This approach has special potential for childhood cancers and other rare or orphan diseases, where the expected return on new drug development has been a disincentive to pharmaceuticals.\nIn this project we exploit the poly-pharmacology of drugs to discover new indications via phenotypic screening of a panel of 19 well-characterized cell lines derived from solid tumors seen in children and adolescents. The goal is to identify approved drugs with previously unrecognized anticancer properties that has the potential to reveal new mechanisms and biological processes involved in carcinogenesis or drug resistance. We employed a titration-based paradigm (quantitative high-throughput screening or qHTS), where all compounds were tested at multiple concentrations for their effect on cell viability. Concentration-response curves (CRCs) were derived directly from the primary screen, and both potency and efficacy values were used to identify compounds with robust bioactivity profiles. We screened the NIH Chemical Genomics Center (NCGC) Pharmaceutical Collection (NPC) and Mechanism Interrogation Plate (MIPE) small molecule collections of approved and investigational compounds against these cell lines; and measured metabolically active cells after 48 hours of compound treatment as a proxy for cell viability.\nAssay Submitter: Nathalia J. Martinez, National Center for Advancing Translational Sciences, National Institutes of Health, Rockville, MD, USA; email: natalia.martinez@nih.gov\n[1] Shen, M et al. Quantitative high-throughput phenotypic screening of pediatric cancer cell lines identifies multiple opportunities for drug repurposing. Oncotarget 2017 Dec 19;9(4):4758-4772. PMID 29435139.\nThe cells were obtained from University of North Carolina (UNC), Pediatric Preclinical Testing Program (PPT), and Coriell Institute (CI).\nqHTS cell viability assay:\nCells were assayed in growth media at a density of 500-1,000 cells/well. Five microliters of cells were dispensed into 1,536-well, white, solid-bottom, TC-treated plates (Greiner Bio One) using a multidrop dispenser and incubated at 37 degrees C, 5% CO2, under a humidified atmosphere for 5 hours. Twenty-three nanoliters of compounds and controls (neutral control DMSO or positive control bortezomib at final concentration of 2.3 µM) were subsequently transferred by Kalypsys pintool. For primary screens, the MIPE collection was tested at 11-point dilutions (final concentrations range from 0.78 nM to 46 µM) and the NPC collection at 8-point dilutions (final concentrations range from 0.59 nM to 46 µM). Compounds tested in follow-up screens were assayed at 11-point dilutions. Cells were incubated for 48 hours, followed by addition of 3 µL of CellTiter-Glo (Promega). After a 15 min incubation at room temperature, samples were analyzed for luminescence intensity using a ViewLux High-throughput CCD imager equipped with clear filters.", "values": [{"compound": "Cc1ccccc1OCC(O)CO", "note": "(stereo not given)", "activity change, negative = cytotoxic": "-5.4%"}, {"compound": "N=C(N)N1CCc2ccccc2C1", "activity change, negative = cytotoxic": "-2.04% [at 4.84 µM]"}, {"compound": "COc1ccc(/C=N/NC(=O)c2ccncc2)cc1OC", "activity change, negative = cytotoxic": "-1.02%"}, {"compound": "CCC(C(=O)OCCOCCN(CC)CC)c1ccccc1", "note": "(stereo not given)", "activity change, negative = cytotoxic": "-6.33%"}, {"compound": "NC(=S)N/N=C/c1cccnc1", "activity change, negative = cytotoxic": "30.1%"}, {"compound": "CCN(CC)CCNC(=O)c1cc(Br)c(N)cc1OC", "activity change, negative = cytotoxic": "-1.68%"}, {"compound": "COc1cc(C(=S)N2CCOCC2)ccc1O", "activity change, negative = cytotoxic": "17.1%"}, {"compound": "O=C(c1ccc(F)cc1)C1CCN(CCn2c(=S)[nH]c3ccccc3c2=O)CC1", "activity change, negative = cytotoxic": "-14.9%"}, {"compound": "CC(C)(C)NC[C@H](O)COc1cccc2c1CCCC2=O", "activity change, negative = cytotoxic": "0.444%"}, {"compound": "CCC(Cc1c(I)cc(I)c(N)c1I)C(=O)O", "note": "(stereo not given)", "activity change, negative = cytotoxic": "8.43%"}, {"compound": "COc1cc(O)c(C(=O)c2ccccc2)cc1S(=O)(=O)O", "activity change, negative = cytotoxic": "16.8%"}, {"compound": "CC(O)Cn1cnc2c1c(=O)n(C)c(=O)n2C", "note": "(stereo not given)", "activity change, negative = cytotoxic": "16%"}, {"compound": "CCc1oc2ccccc2c1C(=O)c1cc(Br)c(O)c(Br)c1", "activity change, negative = cytotoxic": "-9.01%"}, {"compound": "CCOC(=O)c1ccc(N)cc1", "activity change, negative = cytotoxic": "13.7%"}, {"compound": "CCOCCn1c(N2CCCN(C)CC2)nc2ccccc21", "activity change, negative = cytotoxic": "-11.7%"}, {"compound": "COc1ccc(CCN(C)CCCN2CCc3cc(OC)c(OC)cc3CC2=O)cc1OC", "activity change, negative = cytotoxic": "9.46%"}, {"compound": "CC(C)[C@@H]1CC[C@@H](C)CC1=O", "activity change, negative = cytotoxic": "11.9%"}, {"compound": "CC(C)(C)NCC(O)COc1cccc2c1C[C@H](O)[C@H](O)C2", "note": "(stereo not given in full)", "activity change, negative = cytotoxic": "21%"}, {"compound": "CCN(CC)CCOc1ccccc1C(=O)CCc1ccccc1", "activity change, negative = cytotoxic": "-3.2%"}, {"compound": "CCCCCCCC/C=C\\CCCCCCCCN", "activity change, negative = cytotoxic": "25.4%"}, {"compound": "OC(C#CCN1CCCC1)(c1ccccc1)c1ccccc1", "activity change, negative = cytotoxic": "0.965%"}, {"compound": "Cc1c[nH]c2ccccc12", "activity change, negative = cytotoxic": "3.52%"}, {"compound": "NCCNC(=O)c1ccc(Cl)cn1", "activity change, negative = cytotoxic": "14.9%"}, {"compound": "CCCN(CCC)S(=O)(=O)c1ccc(C(=O)O)cc1", "activity change, negative = cytotoxic": "13%"}, {"compound": "Cn1c(=O)c2[nH]c(Br)nc2n(C)c1=O", "activity change, negative = cytotoxic": "-13.7%"}, {"compound": "O=C(Nc1cccc(C2=NCCN2)c1)Nc1cccc(C2=NCCN2)c1", "activity change, negative = cytotoxic": "-13.2% [at 16.1 µM]"}, {"compound": "O=C(CN1CCN(Cc2ccc3c(c2)OCO3)CC1)N1c2ccccc2Sc2ccccc21", "activity change, negative = cytotoxic": "-9.1%"}, {"compound": "Nc1ccc(C(=O)NCC(=O)O)cc1", "activity change, negative = cytotoxic": "-1.8%"}, {"compound": "COc1ccc(C(=O)c2ccccc2)c(O)c1", "activity change, negative = cytotoxic": "20.5%"}, {"compound": "CCCCCCCCCCCCCCCCO", "activity change, negative = cytotoxic": "0%"}, {"compound": "COc1ccc(CN(CCN(C)C)c2ncccn2)cc1", "activity change, negative = cytotoxic": "-2.84%"}, {"compound": "Nc1nc(Cl)nc2c1ncn2[C@@H]1O[C@H](CO)[C@@H](O)[C@@H]1F", "Potency": "335 nM (active)"}, {"compound": "C[N+]1(C)CCC(=C(c2ccccc2)c2ccccc2)CC1", "activity change, negative = cytotoxic": "6.42%"}, {"compound": "COc1cc([C@H]2Oc3cc([C@H]4Oc5cc(O)cc(O)c5C(=O)[C@@H]4O)ccc3O[C@@H]2CO)ccc1O", "activity change, negative = cytotoxic": "7.79%"}, {"compound": "CN1CCc2cccc3c2[C@H]1Cc1ccc(O)c(O)c1-3", "Potency": "11900 nM (active)"}, {"compound": "Cc1nc(-c2ccc(Cl)cc2)oc1COC(C)(C)C(=O)O", "activity change, negative = cytotoxic": "-5.2%"}, {"compound": "C[C@H]1O[C@@H](O[C@H]2CC[C@@]3(C)[C@H](CC[C@@H]4[C@@H]3C[C@@H](O)[C@]3(C)[C@@H](C5=CC(=O)OC5)CC[C@]43O)C2)C[C@H](O)[C@@H]1O[C@H]1C[C@H](O)[C@H](O[C@H]2C[C@H](O)[C@H](O[C@@H]3O[C@H](CO)[C@@H](O)[C@H](O)[C@H]3O)[C@@H](C)O2)[C@@H](C)O1", "Potency": "237 nM (active)"}, {"compound": "O=C(Nc1ccc([N+](=O)[O-])cc1)Nc1ccc([N+](=O)[O-])cc1", "activity change, negative = cytotoxic": "-7.72%"}, {"compound": "CC(=O)Oc1ccc(C)cc1", "activity change, negative = cytotoxic": "-0.0288%"}, {"compound": "CCN(CC)CCOC(=O)C1(c2ccccc2)CCCC1", "activity change, negative = cytotoxic": "-0.325%"}]}]}
